Positions count from the first letter of the chain named.
Tests used:
Test in all cases: PBM; 200 nM protein, PBS
Details in all cases: dsDNA, one strand shown
[1] = biological target: T1, VENTX (Homo sapiens, UniProt O95231 78-163, R121Q)
T1 sequence: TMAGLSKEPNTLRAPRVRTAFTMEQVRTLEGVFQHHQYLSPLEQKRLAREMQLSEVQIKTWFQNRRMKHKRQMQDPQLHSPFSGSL

[2] = biological target: T2, PAX4 (Homo sapiens, UniProt O43316 9-242, R200K)
T2 sequence: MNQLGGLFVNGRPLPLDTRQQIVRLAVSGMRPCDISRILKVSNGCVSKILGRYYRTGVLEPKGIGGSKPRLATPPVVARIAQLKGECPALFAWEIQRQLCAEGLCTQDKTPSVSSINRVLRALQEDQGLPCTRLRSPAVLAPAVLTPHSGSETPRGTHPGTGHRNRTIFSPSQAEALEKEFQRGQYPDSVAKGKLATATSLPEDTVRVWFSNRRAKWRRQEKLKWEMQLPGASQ

[3] = biological target: T3, PAX4 (Homo sapiens, UniProt O43316 9-242)
T3 sequence: T2 sequence with K192R

[4] = biological target: T4, PAX4 (Homo sapiens, UniProt O43316 9-242, R200Q)
T4 sequence: T2 sequence with K192Q

[5] = biological target: T5, PAX4 (Homo sapiens, UniProt O43316 9-242, F177V)
T5 sequence: T2 sequence with F169V, K192R

[6] = biological target: T6, PAX4 (Homo sapiens, UniProt O43316 9-242, F177Y)
T6 sequence: T2 sequence with F169Y, K192R

[7] = biological target: T7, PAX4 (Homo sapiens, UniProt O43316 9-242, R227W)
T7 sequence: T2 sequence with K192R, R219W

[8] = biological target: CRX (Homo sapiens, UniProt O43186 26-111, R41L)
Chain of CRX (O43186 26-111 R41L): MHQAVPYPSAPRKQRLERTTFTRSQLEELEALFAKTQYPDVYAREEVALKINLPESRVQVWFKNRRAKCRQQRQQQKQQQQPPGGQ

[9] = biological target: T8, VENTX (Homo sapiens, UniProt O95231 78-163)
T8 sequence: T1 sequence with Q44R

[10] = biological target: HOXA4 (Homo sapiens, UniProt Q00056 201-287)
Chain of HOXA4 (Q00056 201-287): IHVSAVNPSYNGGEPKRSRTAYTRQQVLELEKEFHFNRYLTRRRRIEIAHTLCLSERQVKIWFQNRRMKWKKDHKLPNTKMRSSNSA

[11] = biological target: HOXB9 (Homo sapiens, UniProt P17482 171-250, T197M)
Chain of HOXB9 (Homo sapiens, UniProt P17482 171-250, T197M) (P17482 171-250 T197M): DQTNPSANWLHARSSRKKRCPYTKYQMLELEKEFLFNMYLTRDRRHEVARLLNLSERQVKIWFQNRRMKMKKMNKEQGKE

[12] = biological target: HOXC9 (Homo sapiens, UniProt P31274 178-260, K195R)
Chain of HOXC9 (Homo sapiens, UniProt P31274 178-260, K195R) (P31274 178-260 K195R): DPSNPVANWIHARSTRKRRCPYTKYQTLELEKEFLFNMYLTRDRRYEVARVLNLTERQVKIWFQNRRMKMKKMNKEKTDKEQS

[13] = biological target: HOXC10 (Homo sapiens, UniProt Q9NYD6 254-340)
Chain of HOXC10 (Homo sapiens, UniProt Q9NYD6 254-340) (Q9NYD6 254-340): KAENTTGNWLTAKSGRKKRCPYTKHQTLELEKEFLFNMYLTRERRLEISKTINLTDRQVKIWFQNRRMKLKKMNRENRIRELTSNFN

[14] = biological target: HOXB6 (Homo sapiens, UniProt P17509 132-218, K202E)
Chain of HOXB6 (P17509 132-218 K202E): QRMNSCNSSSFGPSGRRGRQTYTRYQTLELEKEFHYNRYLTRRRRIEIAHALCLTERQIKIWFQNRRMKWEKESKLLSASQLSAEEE

[15] = biological target: HOXB9 (Homo sapiens, UniProt P17482 171-250)
Chain of HOXB9 (Homo sapiens, UniProt P17482 171-250) (P17482 171-250): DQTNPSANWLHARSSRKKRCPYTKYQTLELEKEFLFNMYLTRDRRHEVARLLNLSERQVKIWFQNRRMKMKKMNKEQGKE

[16] = biological target: HOXC9 (Homo sapiens, UniProt P31274 178-260)
Chain of HOXC9 (Homo sapiens, UniProt P31274 178-260) (P31274 178-260): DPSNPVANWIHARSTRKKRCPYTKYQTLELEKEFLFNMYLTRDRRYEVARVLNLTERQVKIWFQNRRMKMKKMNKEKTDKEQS

[17] = biological target: HOXD13 (Homo sapiens, UniProt P35453 263-343, T313R)
Chain of HOXD13 (Homo sapiens, UniProt P35453 263-343, T313R) (P35453 263-343 T313R): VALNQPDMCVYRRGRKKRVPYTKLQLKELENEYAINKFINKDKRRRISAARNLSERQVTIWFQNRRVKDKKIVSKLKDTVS

[18] = biological target: HOXC9 (Homo sapiens, UniProt P31274 178-260, R193K)
Chain of HOXC9 (Homo sapiens, UniProt P31274 178-260, R193K) (P31274 178-260 R193K): as the sequence (P31274 178-260) above, with R16K counted along it

[19] = biological target: HOXD13 (Homo sapiens, UniProt P35453 263-343)
Chain of HOXD13 (Homo sapiens, UniProt P35453 263-343) (P35453 263-343): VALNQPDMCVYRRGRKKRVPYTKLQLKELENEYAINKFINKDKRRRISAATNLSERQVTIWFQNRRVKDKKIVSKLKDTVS

[20] = biological target: HOXC10 (Homo sapiens, UniProt Q9NYD6 254-340, K271E)
Chain of HOXC10 (Homo sapiens, UniProt Q9NYD6 254-340, K271E) (Q9NYD6 254-340 K271E): as the sequence (Q9NYD6 254-340) above, with K18E counted along it

[21] = biological target: HOXD13 (Homo sapiens, UniProt P35453 263-343, T313A)
Chain of HOXD13 (Homo sapiens, UniProt P35453 263-343, T313A) (P35453 263-343 T313A): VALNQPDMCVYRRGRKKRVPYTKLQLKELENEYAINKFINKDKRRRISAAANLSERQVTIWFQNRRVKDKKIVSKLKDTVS

[22] = biological target: HOXB9 (Homo sapiens, UniProt P17482 171-250, R186Q)
Chain of HOXB9 (Homo sapiens, UniProt P17482 171-250, R186Q) (P17482 171-250 R186Q): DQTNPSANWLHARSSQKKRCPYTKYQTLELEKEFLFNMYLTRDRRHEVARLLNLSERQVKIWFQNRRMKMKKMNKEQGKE

[23] = biological target: HOXC9 (Homo sapiens, UniProt P31274 178-260, R222W)
Chain of HOXC9 (Homo sapiens, UniProt P31274 178-260, R222W) (P31274 178-260 R222W): as the sequence (P31274 178-260) above, with R45W counted along it

[24] = biological target: T9, VENTX (Homo sapiens, UniProt O95231 78-163, Y115F)
T9 sequence: T1 sequence with Y38F, Q44R

[25] = biological target: ALX4 (Homo sapiens, UniProt Q9H161 200-286, Q225E)
Chain of ALX4 (Q9H161 200-286 Q225E): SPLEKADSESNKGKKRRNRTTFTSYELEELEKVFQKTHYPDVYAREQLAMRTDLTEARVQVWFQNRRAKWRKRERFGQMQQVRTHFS

[26] = biological target: PRRX1 (Homo sapiens, UniProt P54821 80-166, F113S)
Chain of PRRX1 (Homo sapiens, UniProt P54821 80-166, F113S) (P54821 80-166 F113S): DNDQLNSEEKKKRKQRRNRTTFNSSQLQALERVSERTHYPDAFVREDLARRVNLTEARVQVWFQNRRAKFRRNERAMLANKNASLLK

[27] = biological target: PRRX1 (Homo sapiens, UniProt P54821 80-166)
Chain of PRRX1 (Homo sapiens, UniProt P54821 80-166) (P54821 80-166): as the sequence (P54821 80-166 F113S) above, with S34F counted along it

[28] = biological target: HOXA2 (Homo sapiens, UniProt O43364 129-215, R185T)
Chain of HOXA2 (Homo sapiens, UniProt O43364 129-215, R185T) (O43364 129-215 R185T): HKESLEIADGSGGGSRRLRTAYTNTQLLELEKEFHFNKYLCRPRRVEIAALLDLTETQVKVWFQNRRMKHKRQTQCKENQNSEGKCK

[29] = biological target: HOXA2 (Homo sapiens, UniProt O43364 129-215, R185K)
Chain of HOXA2 (Homo sapiens, UniProt O43364 129-215, R185K) (O43364 129-215 R185K): as the sequence (O43364 129-215 R185T) above, with T57K counted along it

[30] = biological target: HOXA2 (Homo sapiens, UniProt O43364 129-215, Y150S)
Chain of HOXA2 (Homo sapiens, UniProt O43364 129-215, Y150S) (O43364 129-215 Y150S): as the sequence (O43364 129-215 R185T) above, with Y22S, T57R counted along it

[31] = biological target: HOXA2 (Homo sapiens, UniProt O43364 129-215)
Chain of HOXA2 (Homo sapiens, UniProt O43364 129-215) (O43364 129-215): as the sequence (O43364 129-215 R185T) above, with T57R counted along it

TAATGCGA
binding signal [1]: 10.2 upbm affinity estimate (log intensity, higher = more binding, comparable within an allelic series)
binding signal [2]: 11.7 upbm affinity estimate (log intensity, higher = more binding, comparable within an allelic series)
binding signal [3]: 12.1 upbm affinity estimate (log intensity, higher = more binding, comparable within an allelic series)
binding signal [4]: 11.4 upbm affinity estimate (log intensity, higher = more binding, comparable within an allelic series)
binding signal [5]: 10.4 upbm affinity estimate (log intensity, higher = more binding, comparable within an allelic series)
binding signal [6]: 10.9 upbm affinity estimate (log intensity, higher = more binding, comparable within an allelic series)
binding signal [7]: 10.9 upbm affinity estimate (log intensity, higher = more binding, comparable within an allelic series)
binding signal [8]: 10.6 upbm affinity estimate (log intensity, higher = more binding, comparable within an allelic series)

AGTTATCC
binding signal [1]: 9.65 upbm affinity estimate (log intensity, higher = more binding, comparable within an allelic series)
binding signal [9]: 10.1 upbm affinity estimate (log intensity, higher = more binding, comparable within an allelic series)
binding signal [10]: 11.1 upbm affinity estimate (log intensity, higher = more binding, comparable within an allelic series)

ATTTATTA
binding signal [11]: 10.1 upbm affinity estimate (log intensity, higher = more binding, comparable within an allelic series)
binding signal [12]: 12.7 upbm affinity estimate (log intensity, higher = more binding, comparable within an allelic series)
binding signal [13]: 12.5 upbm affinity estimate (log intensity, higher = more binding, comparable within an allelic series)
binding signal [14]: 10 upbm affinity estimate (log intensity, higher = more binding, comparable within an allelic series)
binding signal [15]: 12 upbm affinity estimate (log intensity, higher = more binding, comparable within an allelic series)
binding signal [16]: 12.8 upbm affinity estimate (log intensity, higher = more binding, comparable within an allelic series)
binding signal [17]: 10.9 upbm affinity estimate (log intensity, higher = more binding, comparable within an allelic series)
binding signal [18]: 12.7 upbm affinity estimate (log intensity, higher = more binding, comparable within an allelic series)
binding signal [19]: 12 upbm affinity estimate (log intensity, higher = more binding, comparable within an allelic series)
binding signal [20]: 12 upbm affinity estimate (log intensity, higher = more binding, comparable within an allelic series)
binding signal [21]: 11.8 upbm affinity estimate (log intensity, higher = more binding, comparable within an allelic series)
binding signal [22]: 11.7 upbm affinity estimate (log intensity, higher = more binding, comparable within an allelic series)
binding signal [23]: 11.3 upbm affinity estimate (log intensity, higher = more binding, comparable within an allelic series)

CCCGATTA
binding signal [1]: 10.4 upbm affinity estimate (log intensity, higher = more binding, comparable within an allelic series)
binding signal [24]: 10.6 upbm affinity estimate (log intensity, higher = more binding, comparable within an allelic series)

CAATAAAA
binding signal [11]: 10.1 upbm affinity estimate (log intensity, higher = more binding, comparable within an allelic series)
binding signal [12]: 13.2 upbm affinity estimate (log intensity, higher = more binding, comparable within an allelic series)
binding signal [13]: 12.9 upbm affinity estimate (log intensity, higher = more binding, comparable within an allelic series)
binding signal [25]: 11.2 upbm affinity estimate (log intensity, higher = more binding, comparable within an allelic series)
binding signal [15]: 12.7 upbm affinity estimate (log intensity, higher = more binding, comparable within an allelic series)
binding signal [16]: 13.2 upbm affinity estimate (log intensity, higher = more binding, comparable within an allelic series)
binding signal [17]: 11.2 upbm affinity estimate (log intensity, higher = more binding, comparable within an allelic series)
binding signal [18]: 13.2 upbm affinity estimate (log intensity, higher = more binding, comparable within an allelic series)
binding signal [19]: 12.5 upbm affinity estimate (log intensity, higher = more binding, comparable within an allelic series)
binding signal [20]: 12.5 upbm affinity estimate (log intensity, higher = more binding, comparable within an allelic series)
binding signal [21]: 12.3 upbm affinity estimate (log intensity, higher = more binding, comparable within an allelic series)
binding signal [22]: 12.4 upbm affinity estimate (log intensity, higher = more binding, comparable within an allelic series)
binding signal [23]: 11.7 upbm affinity estimate (log intensity, higher = more binding, comparable within an allelic series)

CCGATTAC
binding signal [1]: 10.3 upbm affinity estimate (log intensity, higher = more binding, comparable within an allelic series)
binding signal [26]: 9.76 upbm affinity estimate (log intensity, higher = more binding, comparable within an allelic series)
binding signal [24]: 10.4 upbm affinity estimate (log intensity, higher = more binding, comparable within an allelic series)
binding signal [27]: 11.8 upbm affinity estimate (log intensity, higher = more binding, comparable within an allelic series)

AATAAAAT
binding signal [11]: 10 upbm affinity estimate (log intensity, higher = more binding, comparable within an allelic series)
binding signal [12]: 12.7 upbm affinity estimate (log intensity, higher = more binding, comparable within an allelic series)
binding signal [13]: 12.5 upbm affinity estimate (log intensity, higher = more binding, comparable within an allelic series)
binding signal [25]: 11.1 upbm affinity estimate (log intensity, higher = more binding, comparable within an allelic series)
binding signal [15]: 12.1 upbm affinity estimate (log intensity, higher = more binding, comparable within an allelic series)
binding signal [16]: 12.7 upbm affinity estimate (log intensity, higher = more binding, comparable within an allelic series)
binding signal [17]: 10.8 upbm affinity estimate (log intensity, higher = more binding, comparable within an allelic series)
binding signal [18]: 12.7 upbm affinity estimate (log intensity, higher = more binding, comparable within an allelic series)
binding signal [19]: 11.8 upbm affinity estimate (log intensity, higher = more binding, comparable within an allelic series)
binding signal [20]: 12 upbm affinity estimate (log intensity, higher = more binding, comparable within an allelic series)
binding signal [21]: 11.8 upbm affinity estimate (log intensity, higher = more binding, comparable within an allelic series)
binding signal [22]: 11.7 upbm affinity estimate (log intensity, higher = more binding, comparable within an allelic series)
binding signal [23]: 11.5 upbm affinity estimate (log intensity, higher = more binding, comparable within an allelic series)

CAATAAAC
binding signal [11]: 9.69 upbm affinity estimate (log intensity, higher = more binding, comparable within an allelic series)
binding signal [12]: 12.5 upbm affinity estimate (log intensity, higher = more binding, comparable within an allelic series)
binding signal [13]: 12.2 upbm affinity estimate (log intensity, higher = more binding, comparable within an allelic series)
binding signal [25]: 10.6 upbm affinity estimate (log intensity, higher = more binding, comparable within an allelic series)
binding signal [28]: 9.38 upbm affinity estimate (log intensity, higher = more binding, comparable within an allelic series)
binding signal [15]: 11.8 upbm affinity estimate (log intensity, higher = more binding, comparable within an allelic series)
binding signal [16]: 12.7 upbm affinity estimate (log intensity, higher = more binding, comparable within an allelic series)
binding signal [17]: 10.9 upbm affinity estimate (log intensity, higher = more binding, comparable within an allelic series)
binding signal [18]: 12.5 upbm affinity estimate (log intensity, higher = more binding, comparable within an allelic series)
binding signal [29]: 11.7 upbm affinity estimate (log intensity, higher = more binding, comparable within an allelic series)
binding signal [19]: 12.2 upbm affinity estimate (log intensity, higher = more binding, comparable within an allelic series)
binding signal [20]: 11.4 upbm affinity estimate (log intensity, higher = more binding, comparable within an allelic series)
binding signal [21]: 11.9 upbm affinity estimate (log intensity, higher = more binding, comparable within an allelic series)
binding signal [22]: 11.5 upbm affinity estimate (log intensity, higher = more binding, comparable within an allelic series)
binding signal [23]: 11.1 upbm affinity estimate (log intensity, higher = more binding, comparable within an allelic series)
binding signal [30]: 10.7 upbm affinity estimate (log intensity, higher = more binding, comparable within an allelic series)
binding signal [31]: 9.11 upbm affinity estimate (log intensity, higher = more binding, comparable within an allelic series)

Reference: paper PMC11006913
